Compound activity as filed in PubChem.
A selection: hits, their analogues and other compounds. The true share with any hit is near 10%.
G9a inh – qHTS Assay for Inhibitors of Histone Lysine Methyltransferase G9a; G9a H3K9 monomethylation, AlphaScreen, 2 h; Potency, µM (highest dose often 102 µM), without a hit: at the top dose activity, negative = inhibition, actives largely listed as inhibitors; 350,000 tested, 8.8% active; Histone-lysine N-methyltransferase EHMT2 (Homo sapiens), Q96KQ7; note: potency is the fitted concentration of half-maximal effect; % is set by controls: 0 for no effect and ±100 for the full control effect; nearly all actives have a fitted effect of over 75% in size
Target sequence (Q96KQ7 913-1193 limits assumed): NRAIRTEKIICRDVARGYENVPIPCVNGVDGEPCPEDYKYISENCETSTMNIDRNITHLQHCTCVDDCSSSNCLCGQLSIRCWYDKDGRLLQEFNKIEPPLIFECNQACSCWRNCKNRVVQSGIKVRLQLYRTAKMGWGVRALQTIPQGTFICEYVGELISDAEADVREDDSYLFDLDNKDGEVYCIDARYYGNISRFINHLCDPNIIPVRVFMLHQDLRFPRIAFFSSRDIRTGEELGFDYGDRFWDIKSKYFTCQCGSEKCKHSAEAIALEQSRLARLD
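Signal arises when biotinylated H3K9 peptide, once monomethylated, bridges streptavidin donor and antibody-captured acceptor beads. Enzyme at 20 nM was preincubated 15 min with test compounds; peptide 500 nM and SAM 20 uM then reacted for 2 h.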
CtBP-E1A inh – qHTS Assay for Inhibitors of the CtBP/E1A Interaction; activity change, % (test concentration not listed); 340,000 tested, 0.49% active; AlphaScreen GST-E1A/His-CtBP binding, 1536-well; active compounds read low; AID 651724, 2012; CtBP / adenovirus E1A interaction (AlphaScreen); in the data active = activity change below about -65%; inconclusive = mostly about -30% to -63%; note: % is set by controls: 0 for no effect and ±100 for the full control effect
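Steps: dispense buffer (Tris pH 8.0, NaCl 300 mM, TCEP 1 mM, BSA, Tween 20); add 5X protein mix (GST-E1A, His-CtBP, 125 nM each); pin 23 nL compound; 2 h at 37 °C, dark; add 5X beads (50 ug/mL); 1 h; read.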
HP1b binding inh – HTS for Inhibitors of HP1-beta Chromodomain Interactions with Methylated Histone Tails | Chromobox protein homolog 1 (Homo sapiens), P83916 | AlphaScreen HP1-beta / biotin-H3K9me3 peptide binding | Potency, µM (highest dose often 114 µM), for inactives: at the highest dose activity change, negative = inhibition, most hits filed as inhibitors | 390,000 tested, 0.56% active | AID 540317, 2011; note: potency is the fitted concentration of half-maximal effect; nearly all actives have a fitted effect of over 70% in size
Target sequence (P83916 whole entry, looked up): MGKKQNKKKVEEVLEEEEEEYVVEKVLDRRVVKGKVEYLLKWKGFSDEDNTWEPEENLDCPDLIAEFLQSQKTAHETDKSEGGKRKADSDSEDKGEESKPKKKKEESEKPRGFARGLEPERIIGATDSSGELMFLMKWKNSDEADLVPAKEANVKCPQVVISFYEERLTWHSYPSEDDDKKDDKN
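HP1-beta protein (50 nM final) preincubated 30 min at room temperature with biotinylated H3(1-18)K9me3 peptide (50 nM) in PBS pH 7.4, 0.01% Tween-20, then compound added for 30 min. AlphaScreen streptavidin donor/nickel chelate acceptor beads (10 ug/mL final), 30 min dark, luminescence read.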
JMJD2A Tudor – qHTS Assay for Inhibitors of JMJD2A-Tudor Domain; Lysine-specific demethylase 4A (Homo sapiens), O75164; AlphaScreen JMJD2A-Tudor / H3K4me3 peptide binding; Potency, µM (highest dose often 114 µM), without a hit: at the top dose activity change, negative = inhibition, usual class: inhibitors; 390,000 tested, 4.4% active; note: potency is the fitted concentration of half-maximal effect; % is set by controls: 0 for no effect and ±100 for the full control effect; nearly all actives have a fitted effect of over 50% in size
Six1-Eya2 inh – qHTS Assay for Inhibitors of the Six1/Eya2 Interaction | activity change, % (no concentration beside the values) | AlphaScreen GST-Six1/His-Eya2 binding, biochemical; active compounds read low | 360,000 tested, 0.56% active | Homeobox protein SIX1 (Homo sapiens) + Protein phosphatase EYA2 (Homo sapiens), …; in the data active = activity change below about -65%; inconclusive = mostly about -30% to -63%; note: % is set by controls: 0 for no effect and ±100 for the full control effect
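Homogeneous AlphaScreen proximity assay pairing GST-Six1 with His-tagged Eya2 (added as 5X mix: 250 nM and 500 nM) in 50 mM Tris pH 8.0, 300 mM NaCl, 1 mM TCEP. Glutathione donor and nickel acceptor beads; 1 h, 37 °C, dark.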
BAZ2B inh – qHTS Assay for Inhibitors of BAZ2B | Bromodomain adjacent to zinc finger domain protein 2B (Homo sapiens), Q9UIF8 | Potency, µM (series often up to 114 µM), inactives show at the highest dose activity change, negative = inhibition, actives largely listed as inhibitors | 360,000 tested, 4.4% active | AlphaScreen BAZ2B-H3K14Ac peptide displacement; note: potency is the fitted concentration of half-maximal effect; % is set by controls: 0 for no effect and ±100 for the full control effect; nearly all actives have a fitted effect of over 60% in size
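BAZ2B 50 nM plus b-H3(5-23)K14Ac 50 nM, PBS pH 7.4/0.01% Tween-20, 30 min RT; compound added (max 110 uM), 30 min RT; streptavidin donor/Ni-chelate acceptor beads 10 ug/mL final, 20 min dark; AlphaScreen read.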
Active calls of the source: *; ? = inconclusive; nt = not tested or not shown; [ ] = dose if it differs, or a comment. Unless noted, calls come from the whole dose curve; as a rule, active = well fitted inhibition curve with a large enough effect; inconclusive = small, poorly fitted or top-dose-only effect; inactive = no such curve, though single readings can be large or run the other way.

SMILES	G9a inh	CtBP-E1A inh	HP1b binding inh	JMJD2A Tudor	Six1-Eya2 inh	BAZ2B inh
COCCN1C(=O)C(O)=C(C(=O)c2cccs2)C1c1ccccc1 (centres undefined)	18µM*	0	28%	-7%	21	-21%
C#CCOc1ccc(C2C(C(=O)OC)=C(C)NC3=C2C(=O)c2ccccc23)cc1OCC (centres undefined)	11µM*	nt	?	25µM*	nt	22µM*
COc1ccccc1CNC(=O)C1(C)CCN1Cc1ccc2ccccc2c1 (centres undefined)	nt	-4	nt	nt	-9	nt
CNC(=O)NC(=O)CSc1nc2sccc2c(=O)n1-c1ccccc1	-4%	-25	8%	-14%	-7	0%
Cc1cc(Cl)ccc1-n1c(-c2cccnc2)n[nH]c1=S	10µM*	-20	44%	28µM*	6	4%
CCCOc1ccc(Cl)cc1/C=C1/C(=O)ON=C1C	32µM*	9	9%	7.9µM*	1	-24%
Cc1nc2ccc(NC(=O)NCCO)cc2s1	9%[59 µM]	6	7%	-11%	-3	-2%
CCN(CC)CCN1C(=O)C(=O)/C(=C(/O)c2ccc(F)cc2)C1c1ccncc1 (centres undefined)	11%[59 µM]	-19	28%	-21%	1	-4%
CCn1c(=O)c(C(=O)CN2CCCc3ccccc32)c(N)n(Cc2ccccc2)c1=O	-12%[59 µM]	-13	?	35µM*	-1	?
Cn1c(-c2cc(Br)ccc2O)n[nH]c1=S	0.5µM*	54	?	4.5µM*	8	-33%
CCc1nc2ccc(C(=O)NCCN(C)C)cn2c1N(CC)CCOC	nt	9	nt	nt	13	nt
CC(C)(C)Cc1nnc(NC(=O)c2ccc3c(c2)OCO3)s1	8.9µM*	2	?	-19%	7	-15%
O=C(Nc1cc(F)ccc1F)N1CCC(CN2CCCC2)CC1	-10%[59 µM]	nt	39%	3%	nt	5%
COc1cccc(-c2cncnc2NCc2cccs2)c1	8%[0.501 µM]	nt	nt	nt	nt	nt
C=CCn1c(-c2ccccc2)n[nH]c1=S	61%[59 µM]	-1	-12%	?	-2	46%
Cc1cccc(OC(=O)c2cc(-c3ccc4c(c3)OCCO4)on2)c1C	?	nt	65%	25%	nt	-24%
CCOc1ccc(/C=C/C(=O)Oc2ccccc2)cc1	nt	-22	25%	0%	1	-5%
c1cncc(CNCc2ccco2)c1	?	8	7%	-14%	6	71µM*
C[C@@H]1CN(S(=O)C(C)(C)C)[C@H](CCO)/C1=C\CCO (some centres undefined)	nt	3	38%	-7%	0	nt
COc1ccc(OC)c(NC(=S)N(CCc2c(C)[nH]c3ccc(C)cc23)Cc2cccs2)c1	45µM*	-16	7%	?	-22	?
COc1cc(C(=O)Nc2nnc(SC)s2)c([N+](=O)[O-])cc1OC	32µM*	nt	28%	-14%	3	-20%
CC(/C=N/n1c(-c2ccccc2)n[nH]c1=S)=C\c1ccco1	2.2µM*	3	-20%	50µM*	-11	50µM*
O=C(NNS(=O)(=O)c1ccc(F)cc1)c1cc(Cl)ccc1O	6%[59 µM]	nt	59%	2%	12	-7%
O=C1Nc2ccccc2SC(c2ccccc2)C1O (centres undefined)	10µM*	-3	-30%	56µM*	-21	40µM*
CCN(CC)S(=O)(=O)c1ccc2oc(Nc3ccccc3)nc2c1	32µM*	-13	-23%	?	-14	-24%
SMILES	G9a inh	CtBP-E1A inh	HP1b binding inh	JMJD2A Tudor	Six1-Eya2 inh	BAZ2B inh
C=CCc1ccc(OCCN2CCc3ccccc3C2)c(OC)c1	10µM*	-3	?	?	-9	50µM*
Cc1nc(C(=O)O)nn1-c1cc(Cl)ccc1Cl	45µM*	3	30%	-11%	-2	?
CCn1cc(S(=O)(=O)c2ccc(C)cc2)[nH]c1=O	17%	0	18%	-15%	2	-38%
COc1ccc(N2CCN(C(=O)CSc3nc4c(c(=O)n(C)c(=O)n4C)n3C(C)C)CC2)cc1	50µM*	15	3%	-22%	1	-9%
Cc1cc(C)nc(SCCC(=O)N2CCOCC2)n1	?	5	55%	-3%	0	-2%
O=C(CC(C(=O)O)N1CCOCC1)Nc1ccc(Cl)cc1 (centres undefined)	?	-1	10%	45µM*	4	10%
COc1ccc(-c2nc3ccccn3c2NCc2ccc3c(c2)OCO3)cc1	?	-3	-7%	?	-18	50µM*
CC(=O)N1CCCc2cc(S(=O)(=O)NC(C(=O)NC(C)c3ccccc3)C(C)C)ccc21 (centres undefined)	-23%	0	21%	16%	3	4%
CCN(CC)CCNC(=O)c1c(C)oc2ncn(C)c(=O)c12	2%[59 µM]	nt	39%	4%	nt	10%[57.1 µM]
CCOC(=O)c1c(NC(=O)CCC(=O)O)sc2c1CC(C)(C)OC2	3%	7	39%	3%	-3	-19%
O=C(NCCCN1CCOCC1)c1cccc(S(=O)(=O)Nc2cc(Cl)ccc2Cl)c1	-23%	-2	25%	-9%	3	-11%
COc1cccc(NC(=O)CC2NCCNC2=O)c1 (centres undefined)	6%[59 µM]	nt	18%	-14%	nt	5%
CCN(CC)CCN(Cc1cc2ccc(C)c(C)c2[nH]c1=O)C(=S)NCc1ccco1	50µM*	3	?	?	-6	?
Nc1nc(=S)c2ncn([C@@H]3O[C@H](CO)[C@@H](O)[C@H]3O)c2[nH]1	1.8µM*	2	?	5µM*	2	?
CCN(c1ccccc1)S(=O)(=O)c1ccc(Cl)c(NC(=O)CNCc2ccccc2OC)c1	nt	1	?	3.2µM*	1	nt
O=C(c1ccco1)N(Cc1ccc(Cl)cc1)C1CCS(=O)(=O)C1 (centres undefined)	nt	nt	31%	-7%	-4	-6%
COc1ccccc1CNC(=O)c1ccccc1C(=O)NC(CC(C)C)C(=O)NCc1ccccc1OC (centres undefined)	-5%[59 µM]	3	3%	35µM*	4	?
COC(=O)CNC(=S)NC(=O)c1ccc(C(C)(C)C)cc1	18µM*	nt	22%	-32%	-15	-23%
